Data from PubChem BioAssay AID920 (The Scripps Research Institute Molecular Screening Center, 2007).
Screen size: about 200,000 compounds; about 700 (0.35%) were called active.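 Rule for the calls: active = inhibition above a set limit, the mean inhibition across all tested compounds plus 3 SD (cut at about 34% in these data); inactive = the rest.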 Shown is part of a subset that was picked to be rich in actives.

Assay: blockers of IFN-gamma driven STAT1 reporter – cell-based, HTS, luciferase reporter, primary screen (AID 920);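 note: 0% = IFN-gamma with DMSO and 100% = IFN-gamma with 300 µM nifuroxazide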
Details: NIH 3T3 STAT1-luciferase reporter, luminescence, at 5.5 µM, active compounds read high

SMILES	inhibition
CC1=C(C)CC(C(=O)NC(C)CCc2ccccc2)C(C(=O)O)C1 (stereo not drawn)	-0.81% (inactive)
CC(=O)c1c(C)[nH]c(C(=O)OCC(=O)Nc2sc3c(c2C#N)CCCC3)c1C	-6.37% (inactive)
O=C(COc1ccccc1)Nc1ccc(N2CCN(C(=O)c3cccs3)CC2)cc1	-5.48% (inactive)
CC(=O)N1N=C(c2ccccc2)OC1c1cccnc1 (stereo not drawn)	-12.4% (inactive)
CCCCOC(=O)CCCc1ccc([N+](=O)[O-])cc1[N+](=O)[O-]	6.62% (inactive)
CCOc1ccc(NC(=O)CSc2ncnc3c2sc2ccccc23)cc1	1.83% (inactive)
Clc1ccc2nc(CSc3ccccc3)cn2c1	35.4% (active)
O=C(c1ccc(S(=O)(=O)c2ccccc2)cc1)N1CCCCCC1	14.2% (inactive)
Clc1cccc(-c2nc(NCC3CCCO3)c3ccccc3n2)c1 (stereo not drawn)	-0.29% (inactive)
CCc1cc2c(SCC(=O)Nc3ncc(Cl)c(C)c3Cl)ncnc2s1	-4.22% (inactive)
Nc1ccc(OCC(O)C[n+]2ccc(CCS(=O)(=O)[O-])cc2)cc1 (stereo not drawn)	0.06% (inactive)
CSc1ccc(CN(C)CC(=O)NCc2ccc(F)cc2)cc1	-7.18% (inactive)
COc1ccc(OCc2cccc(C(=O)N3CCCC3)c2)cc1	17.5% (inactive)
CCOC(=O)N1CCN(C(=O)C2CCN(Cc3ccc(OC)cc3OC)CC2)CC1	5.92% (inactive)
CCN(CC)C(=O)c1ccc(O)c(OC)c1	1.97% (inactive)
COc1ccc(-c2nc(-c3ccccc3)no2)c(OC)c1	60.8% (active)
COc1ccccc1C(=O)NNC(=O)c1ccc(NC(=O)c2ccccc2)cc1	3.37% (inactive)
COc1ccc(C(=O)Nc2ccccc2C(=O)N/N=C/c2ccccc2OC)cc1	58.5% (active)
O=C1C2C3C=CC(C4CC34)C2C(=O)N1c1nccs1 (stereo not drawn)	3.92% (inactive)
O=c1oc2ccccc2cc1-c1cn(-c2ccccc2)c(=S)[nH]1	76.9% (active)
COc1cc2c(C(=O)N3CCN(C)CC3)c(CSc3ccccc3)n(C)c2cc1Br	10.4% (inactive)
Cc1cccc(C(=O)Nc2ccc3c(c2)C(=O)N(CC(C)C)C3=O)c1	-24.8% (inactive)
COc1ccc(-c2noc(-c3ccc(C)cc3)n2)cc1	-36.1% (inactive)
CCn1c2ccccc2c2cc(NC(=O)COC(=O)c3cc(S(=O)(=O)N4CCCCC4)ccc3Cl)ccc21	5.58% (inactive)
Cn1c(NC(=O)c2ccc3c(c2)OCO3)cc(=O)n(C)c1=O	0.99% (inactive)

SMILES	inhibition
COc1ccc(CCNC(=O)COC(=O)/C=C/c2cccs2)cc1OC	9.78% (inactive)
CCOC(=O)C1C(c2ccc(Cl)cc2)NC(=S)NC1(O)C(F)(F)F (stereo not drawn)	10.5% (inactive)
COc1cc2c(cc1O)[C@H](Cc1ccc(Oc3cc(C[C@@H]4NCCc5cc(OC)c(O)cc54)ccc3O)cc1)NCC2	5.62% (inactive)
Cc1cc([N+](=O)[O-])nn1Cc1ccc(F)cc1	6.91% (inactive)
NC(=O)Nc1ccccc1C(=O)NCCc1ccccc1	-28.8% (inactive)
CCOc1cc(/C=C(/C#N)c2ccc(Cl)cc2)cc(Cl)c1OCC(=O)O	47.4% (active)
CN(C)S(=O)(=O)c1cccc(NC(=S)N/N=C/C(=O)c2ccccc2)c1	-1.89% (inactive)
CCN(C(=O)c1ccc(Br)cc1)c1ccccc1	12.3% (inactive)
CCOc1cc(C)c(Cl)cc1S(=O)(=O)n1nnc2ccccc21	42.2% (active)
CCC(C)Sc1nnc(-c2c[nH]c3ccccc23)n1CCOC (stereo not drawn)	3.54% (inactive)
Cn1cc([N+](=O)[O-])c(C(=O)Nc2ccc3c(c2)OCCO3)n1	48.8% (active)
O=C(CC(=O)Nc1ccc(Cl)c(Cl)c1)N/N=C/c1ccc(O)cc1	6.41% (inactive)
Cn1c(-c2ccco2)nc2cc3ccccc3cc21	36.6% (active)
COc1ccc(C(=O)Nc2ccc3c(c2)OCO3)cc1OC	-0.74% (inactive)
CCNc1ccc(C(=O)OCC(=O)N2c3ccccc3NC(=O)C2(C)C)cc1[N+](=O)[O-]	4.43% (inactive)
Cc1ccc(NC(=O)CN(C)CC(=O)Nc2cccc(F)c2)cc1[N+](=O)[O-]	34.4% (active)
Cc1ccsc1C(=O)OCC(=O)c1cc(C)n(CC2CCCO2)c1C (stereo not drawn)	77.5% (active)
CCN(CC)C(=O)CN(c1cccc([N+](=O)[O-])c1)S(=O)(=O)c1ccccc1	3.4% (inactive)
CS(=O)(=O)N1CCC(C(=O)N2CCN(c3ccccc3)CC2)CC1	7.02% (inactive)
O=C(NNC(=O)C1CCN(c2ncccn2)CC1)c1ccccc1	-0.55% (inactive)
CN(CC(=O)Nc1cccc(F)c1)CC(=O)Nc1cccc([N+](=O)[O-])c1	9.08% (inactive)
CCNC(=O)COc1cc(C)c(Br)c(C)c1	-0.94% (inactive)
Brc1ccc(-c2csc(N/N=C/c3ccc4c(c3)OCO4)n2)cc1	-12.1% (inactive)
O=C(CSC(=S)N1CCOCC1)c1ccccc1	-27.1% (inactive)
O=C(Nc1ccccc1N1CCN(C(=O)c2ccccc2)CC1)c1ccc2c(c1)OCO2	2.21% (inactive)

SMILES	inhibition
CCOc1ccc2c(c1)C(c1ccc(C)cc1)=NNC(c1ccc(C)cc1)=N2	-36.9% (inactive)
Cc1nc2ccc(NC(=S)N3CCC(C)CC3)cc2nc1C	-19.9% (inactive)
CCN(CC)S(=O)(=O)c1ccc(C)c(NC(=O)COc2ccc(Br)cc2Cl)c1	0.32% (inactive)
CCc1[nH]nc(C(=O)N2CCCC(CNS(=O)(=O)c3cccs3)C2)c1C (stereo not drawn)	0.5% (inactive)
Cc1cccc(N2CCN(c3ccc(NC(=O)/C=C\C(=O)O)cc3)CC2)c1	1.29% (inactive)
Cc1cc(N2CCN(Cc3ccc4c(c3)OCO4)CC2)n2ncnc2n1	6.31% (inactive)
CN(c1ccc2nc3ccccc3c(=O)n2n1)C1CCCCC1	90.1% (active)
Cc1ccsc1C(=O)OCC(=O)c1cc2ccccc2o1	-6.53% (inactive)
CCc1ccc(NC(=O)Nc2ccncc2)cc1	-10.4% (inactive)
CCNC(=S)NNC(=O)c1ccc2ncccc2c1	-9.62% (inactive)
CC1c2nc3ccccc3n2C(CC(=O)NCCCN2CCOCC2)C(=O)N1Cc1ccccc1 (stereo not drawn)	6.33% (inactive)
C#CCOCCOCCOCCNc1nc(N2CCN(C(=O)[C@H](C(C)C)n3cc(CCO)nn3)CC2)nc(N2CCN(C(=O)[C@H]([C@@H](C)CC)n3cc(CCCN=C(N)N)nn3)CC2)n1	-0.51% (inactive)
Cc1cc(C2=NNC(=Nc3ccc(S(=O)(=O)N4CCOCC4)cc3)SC2)c(C)n1CC1CCCO1 (stereo not drawn)	-1.28% (inactive)
COc1cccc(-c2nn(-c3ccccc3)cc2/C=C(\C#N)C(=O)NCCCn2ccnc2)c1	-6.77% (inactive)
Cc1cccc(OCCNC(=S)NC(=O)c2cccnc2)c1	-6.17% (inactive)
COc1cc(/C=N/NC(=O)c2ccccc2)ccc1OS(=O)(=O)c1ccccc1	-17.2% (inactive)
CC(=O)c1ccc(N2CCN(CC(=O)Nc3ccccc3N3CCOCC3)CC2)cc1	15% (inactive)
CCCCOc1ccc(C(=O)NCC(=O)OCC(=O)N2CCN(S(=O)(=O)c3ccc(C)cc3C)CC2)cc1	-1.91% (inactive)
CCC(=O)Nc1ccccc1N1CCN(S(C)(=O)=O)CC1	2.52% (inactive)
O=C(O)CCC(=O)Nc1nc2ccc([N+](=O)[O-])cc2s1	-0.97% (inactive)
COC(=O)C1=CN(Cc2ccc(OC)c(OC)c2)C=C(C(=O)OC)C1c1cccs1	59.2% (active)
CCc1cc2c(N3CCN(c4nnc(CC)s4)CC3)ncnc2s1	51.2% (active)
NS(=O)(=O)c1cccc(NC(=O)CSc2nc3ccccc3n2-c2ccccc2)c1	55.1% (active)
O=C(/C=C/c1ccccc1[N+](=O)[O-])NCC1CCCO1 (stereo not drawn)	-5.46% (inactive)
COc1ccc(C2CC(c3cccs3)=NN2c2ccc(F)cc2)cc1OC (stereo not drawn)	-5.19% (inactive)

SMILES	inhibition
Cc1noc(C)c1COc1cccc(C(=O)Nc2cccnc2)c1	2.53% (inactive)
Cn1cc([N+](=O)[O-])c(C(=O)Nc2cnn(Cc3ccc(F)cc3)c2)n1	20.5% (inactive)
Cc1cccc(NS(=O)(=O)c2ccc(C)c(C(N)=O)c2)c1	14% (inactive)
NC(=O)C1CCN(Cc2nc3c(Br)cc(Br)cc3c(=O)[nH]2)CC1	3.52% (inactive)
O=C(Nc1cccc([N+](=O)[O-])c1)Nc1ccc(Cl)cn1	-18.6% (inactive)
CCCOC1CCCN(Cc2cn(C)nc2-c2ccccc2F)C1 (stereo not drawn)	-4.18% (inactive)
c1c2c(cc3sc(N4CCCCC4)nc13)OCCO2	47.8% (active)
Cc1ccc(C)c(-n2nnnc2SCC(=O)c2c(N)n(C)c(=O)n(C)c2=O)c1	-0.37% (inactive)
CC(=O)NC(Cc1ccc(F)c(F)c1)C(=O)NC1CCN(c2nnnn2-c2ccccc2)CC1 (stereo not drawn)	5.49% (inactive)
CCCNC(=O)c1c(N)n(-c2ccc(S(N)(=O)=O)cc2)c2nc3ccccc3nc12	-1.16% (inactive)
Cc1ccc(C2=Nc3c(ccc4ccccc34)C(c3ccncc3)=NN2)cc1	66.7% (active)
CCCC(=O)Nc1ccccc1N1CCN(C(=O)c2ccccc2)CC1	34.8% (active)
c1ccc(C2CNCc3c2ccc2ccccc32)cc1 (stereo not drawn)	14.8% (inactive)
CC(C)/C=N/NC(=O)c1cc(Br)ccc1O	11.2% (inactive)
CCOc1ncccc1C(=O)OCc1cn2cc(Cl)ccc2n1	-9.01% (inactive)
CC(C)Cn1c(N)c(C(=O)NCc2cccs2)c2nc3ccccc3nc21	-2.91% (inactive)
CC(=O)c1cc(C#N)c(N2CCCCC2)nc1C	2.46% (inactive)
COc1ccc(C2CC(c3cccs3)=NN2C(=O)CSc2nncs2)cc1OC (stereo not drawn)	17% (inactive)
CCOc1cc(NC(=O)c2ccccn2)c(OCC)cc1NC(=O)c1ccc(OC)cc1	3.8% (inactive)
C/C(=N/OC(=O)c1cccc(C(F)(F)F)c1)c1cnccn1	-6.55% (inactive)
Cc1ccc(C(C)(C)C)c(OCCCCN2CCCC2)c1	9.92% (inactive)
COc1ccccc1CNC(=O)c1ccc(SC)cc1OC	-9.83% (inactive)
Nc1ncc(-c2cc3ccccc3oc2=O)s1	-72.7% (inactive)
